According to paper PMC4336329 (PLoS ONE, 2015):
Out of some 310,000 compounds screened, about 2,200 (0.71%) showed an effect of 50% or more. Effects have a minus sign here. The full list was thinned out, with strong results kept by preference.

Biological target: human ether-à-go-go-related gene (hERG) potassium channel (human, UniProt Q12809)
Experiment: primary screen, population patch clamp on CHO cells stably expressing hERG; higher = less effect of the substance

human ether-à-go-go-related gene (hERG) potassium channel, sequence (Q12809 whole entry, looked up): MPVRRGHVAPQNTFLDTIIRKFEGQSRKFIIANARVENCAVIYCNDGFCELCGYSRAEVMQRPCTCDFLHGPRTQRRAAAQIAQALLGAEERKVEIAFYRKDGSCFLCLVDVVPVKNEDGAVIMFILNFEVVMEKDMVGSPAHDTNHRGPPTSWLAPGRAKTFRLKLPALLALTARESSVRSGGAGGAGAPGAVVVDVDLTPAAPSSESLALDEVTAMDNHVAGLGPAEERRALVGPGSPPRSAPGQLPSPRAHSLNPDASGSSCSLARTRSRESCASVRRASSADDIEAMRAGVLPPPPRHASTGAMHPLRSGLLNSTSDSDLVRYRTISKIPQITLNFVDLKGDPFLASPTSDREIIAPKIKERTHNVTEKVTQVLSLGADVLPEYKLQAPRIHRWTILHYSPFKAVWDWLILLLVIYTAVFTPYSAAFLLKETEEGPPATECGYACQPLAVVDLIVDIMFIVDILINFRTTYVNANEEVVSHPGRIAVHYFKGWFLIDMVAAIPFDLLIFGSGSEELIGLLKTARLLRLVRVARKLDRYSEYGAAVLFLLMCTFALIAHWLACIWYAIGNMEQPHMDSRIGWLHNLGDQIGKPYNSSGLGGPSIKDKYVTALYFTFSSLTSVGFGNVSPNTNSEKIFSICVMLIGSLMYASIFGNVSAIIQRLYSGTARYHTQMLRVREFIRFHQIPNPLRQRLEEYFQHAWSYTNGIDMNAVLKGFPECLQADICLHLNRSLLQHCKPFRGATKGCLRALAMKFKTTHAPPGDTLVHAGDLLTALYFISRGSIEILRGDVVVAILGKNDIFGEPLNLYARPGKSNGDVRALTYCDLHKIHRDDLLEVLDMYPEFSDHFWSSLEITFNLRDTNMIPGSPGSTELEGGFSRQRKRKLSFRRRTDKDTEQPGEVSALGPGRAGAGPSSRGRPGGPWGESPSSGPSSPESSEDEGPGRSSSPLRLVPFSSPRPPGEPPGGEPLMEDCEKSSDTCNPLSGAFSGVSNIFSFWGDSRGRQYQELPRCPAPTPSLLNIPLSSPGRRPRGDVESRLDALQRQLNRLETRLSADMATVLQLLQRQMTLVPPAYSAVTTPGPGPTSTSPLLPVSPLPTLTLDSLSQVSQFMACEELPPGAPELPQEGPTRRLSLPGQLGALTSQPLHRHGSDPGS

Structure (SMILES) | hERG current change (%, negative = inhibition) at 1uM [%]
O=C(NNC(=S)Nc1ccccc1)c1ccc(O)cc1 | 15.2
CC(C)Cc1ccc(CN2CCC(n3nccc3NC(=O)C3CCCC3)CC2)cc1 | -16.9
C/C=C(/C)C(=O)O[C@@H]1c2c(ccc3ccc(=O)oc23)OC(C)(C)[C@@H]1OC(=O)/C(C)=C\C | 9.46
COc1ccc(/C=C(/NC(=O)c2ccc([N+](=O)[O-])cc2)C(=O)NC(C)(C)C)cc1 | -10.7
COc1ccc(C(=O)C2CCCN(Cc3cnc(C)s3)C2)cc1OC (stereo not drawn) | 2.68
Cc1ccc(NC(=O)CCn2nc(C)cc2C)c(C)c1 | 8.75
CCOc1ccccc1CN1CCN(Cc2ccc(C)o2)CC1CCO (stereo not drawn) | -9.63
COCCNc1nc(SCC(=O)N2CCN(c3ccccc3OC)CC2)nc2ccccc12 | -92.9
Cc1[nH]c2ccccc2c1C(=O)CN1CCCC1 | 7.66
CCOc1ccc(CCNC(=O)c2cc(C)nc3ccccc23)cc1OCC | -10.6
CCOC(=O)C1(CCc2ccccc2)CCN(Cc2ccc3c(c2)OCCO3)CC1 | -91.4
Cc1cccn2c(=O)c3cc(C(=O)NC4CCCC4)c(=N)n(CC4CCCO4)c3nc12 (stereo not drawn) | -80.2
C/C=C/c1ccc(OCCCCNCc2ccco2)c(OC)c1.O=C(O)C(=O)O | -62.6
CCN(CC)S(=O)(=O)c1ccc(-n2cnc3cc(C)c(C)cc32)nc1 | 14.1
Cc1ccc(C(=O)N/C(=C\c2ccc(-c3cccc([N+](=O)[O-])c3)o2)C(=O)NCCCN2CCOCC2)cc1 | -74.7
CC(C)(O)C#Cc1ccc(C(=O)NCc2ccccc2)s1 | -2.9
O=C(O)c1cccc(N/N=C(\N=Nc2ccccc2)c2ccccc2)c1 | 16.7
COc1ccc(OC)c(NC(=O)COC(=O)C2CCN(C(=O)c3ccc(Cl)cc3)CC2)c1 | -49.1
CCSc1nnc(NC(=O)Nc2cccc(C)c2)s1 | 12.2
CC(C)(C)c1nc2ccccc2[nH]1 | 10.8
CCN1CCN(C(=O)COc2ccc(S(=O)(=O)Nc3ccc(Cl)cc3)cc2)CC1 | 12.1
O=C1CCN(CCc2ccccc2)CCN1[C@H](COc1ccccc1)Cc1ccccc1 | -60.4
CC12CN3CC(C)(CN(C1)C3c1ccccc1)C2O (stereo not drawn) | 9.98

Structure (SMILES) | hERG current change (%, negative = inhibition) at 1uM [%]
CC(=O)Nc1ccc2[nH]c3ccccc3c2c1 | 3.08
COC(=O)c1ccc(CS(=O)(=O)c2ccccc2C)o1 | 2.66
CCc1ccc2[nH]c(=O)c(CN(CCN3CCCC3)C(=O)NC3CCCCC3)cc2c1 | -8.52
C=CCn1c(COc2ccc(Cl)cc2)nnc1SCC(=O)N/N=C/c1cccc(O)c1 | 4.13
O=[N+]([O-])c1ccc(N2CCN(c3ccc(F)cc3)CC2)cc1 | 5.71
O=C1N(Cc2cccc(Cl)c2)C[C@@H]2C[C@@H](c3cccn3-c3ccccn3)N3CCC[C@@]123 | -56.9
O=C(/C=C/c1cccc(F)c1)Nc1cc(S(=O)(=O)N2CCOCC2)ccc1N1CCCC1 | 0.626
CC1(C)CC(=O)C(C=NCCN2CCN(CC(=O)Nc3ccc(Cl)cc3)CC2)=C(O)C1 | 2.52
COc1ccccc1C(=O)Nc1c(C(=O)N(CCN(C)C)Cc2ccco2)oc2ccccc12 | -27.4
COc1ccc(-c2coc3c(CN4CCCCC4C)c(O)ccc3c2=O)cc1 (stereo not drawn) | 7.15
COc1ccc(C2CC(=O)N(CCC[NH+](C)CCc3ccc(OC)c(OC)c3)C2)cc1.O=C([O-])C(=O)[O-] (stereo not drawn) | -72.9
Cc1cccc(CN2CCN(Cc3cccc(-n4cccn4)c3)CC2CCO)n1 (stereo not drawn) | -13.6
CCOC(=O)C1(CCOc2ccccc2)CCN(Cc2cccc3c2OCO3)CC1 | -7.1
O=C(Nc1ccccc1N1CCCCC1)c1ccccc1F | -5.76
O=C(CCl)NN=C(c1ccccc1)c1ccccc1 | 5.28
CCCc1nnc(NC(=O)c2nc(S(=O)(=O)Cc3cccc(C)c3)ncc2Cl)s1 | 21
O=C(NCCCCc1ccccc1)Nc1cccc(F)c1 | 4.51
COC(=O)CCCNS(=O)(=O)c1ccc2ccccc2c1 | 10.7
Nc1nonc1-n1nnc(C(=O)N/N=C/c2ccccc2Cl)c1-c1ccccc1 | 18.9
CCCCN(C)C(=O)c1nc2ccccn2c1CN1CCSCC1 | 12.1
COCc1cc(=O)[nH]c(Nc2nc(C)c3cc(OC)ccc3n2)n1 | 10
Cc1ccc(S(=O)(=O)N2CCOC23CCN(C(=O)C(=O)NCCC(C)C)CC3)cc1 | 4.48
O=C(c1ccc(F)cc1)C1CCN(C(=O)NCc2ccccc2)CC1 | -5.59

Structure (SMILES) | hERG current change (%, negative = inhibition) at 1uM [%]
C(=C\CSc1nnnn1-c1ccccc1)/CSc1nnnn1-c1ccccc1 | 0.568
O=c1c2ccccc2n2cnnc2n1-c1ccccc1 | 2.26
CCN(CC)S(=O)(=O)c1ccc(C)c(NC(=O)CNCCN(C(C)C)C(C)C)c1.O=C(O)C(=O)O | -66.5
COc1ccc(CNC(=O)COC(=O)CN2C(=O)C(C)Oc3ccc(C)cc32)cc1 (stereo not drawn) | 9.75
COc1cc(CN2CCN(Cc3ccc(C)cc3)CC2)c([N+](=O)[O-])cc1OC.O=C(O)C(=O)O | -73.4
O=c1nc(-c2ccccc2)cc(C(F)(F)F)[nH]1 | 21.3
COc1ccc(N2CCC(CNS(=O)(=O)c3cccc(C(F)(F)F)c3)C2)cc1 (stereo not drawn) | 4.38
CCN(CC)CCn1c(NC(=O)c2ccc(Cl)cc2)nc2ccccc21 | -0.305
O=C(NCCCO)/C(=C/c1ccc(-c2cccc([N+](=O)[O-])c2)o1)NC(=O)c1ccccc1 | -4.53
CCCCNc1ccccc1C(=O)OCC(=O)Nc1ccc(S(N)(=O)=O)cc1 | 0.586
COc1cc(S(=O)(=O)N(Cc2cccnc2)Cc2ccco2)ccc1-n1cnnn1 | -10.7
O=C(NCCO)/C(=C/c1ccc(Br)cc1)NC(=O)c1cccs1 | -8.3
COc1ccccc1-c1csc(NC(=O)c2ccc(N3C(=O)CCC3=O)cc2)n1 | 5.85
CCc1ccc(-c2nc(CN3CCCC(C(=O)NCCc4ccc(OC)c(OC)c4)C3)c(C)o2)cc1 (stereo not drawn) | -3.23
O=C(N/C(=C\c1ccco1)C(=O)N1CCOCC1)c1ccc([N+](=O)[O-])cc1 | -55.9
COc1cc2c(cc1OC)CN(C(=O)COc1ccccc1[N+](=O)[O-])CC2 | 9.5
O=C1CC2(CCN(C(=O)c3ccccc3Br)CC2)Oc2ccccc21 | -51.4
COc1ccc(-c2nc(CN3CCCC(C(=O)NC4CCCC4)C3)c(C)o2)cc1 (stereo not drawn) | -53.5
COc1cc(C2SCCS2)cc(Br)c1Oc1ncccc1[N+](=O)[O-] | 10.3
O=C(CCS(=O)(=O)c1ccc(Br)cc1)N1CCN(c2ccccc2Cl)CC1 | 2.11
CC(=O)Nc1ccc(S(=O)(=O)Oc2ccc(N3C(=O)C4CCCCC4C3=O)cc2)cc1 (stereo not drawn) | 15.5
O=C(CCNC(=O)c1ccccc1Cl)NCC1CCCO1 (stereo not drawn) | -9.04
Cc1ccc(C)c(COc2coc(CN3CCN(C(=O)c4ccco4)CC3)cc2=O)c1 | -95.9

Structure (SMILES) | hERG current change (%, negative = inhibition) at 1uM [%]
Cc1cccc(NS(=O)(=O)c2ccc(C(=O)NCC(C)(C)N3CCOCC3)cc2)c1C | -6.55
O=C(CN1CCC(Cc2ccccc2)CC1)N1CCc2ccccc2C1 | -62.2
O=C(OCCNC(=O)c1ccc2ccccc2n1)c1ccc(F)cc1 | 4.77
CCNC(=O)NC(=O)COC(=O)CNC(=O)COc1ccccc1 | 14.5
Cn1nc([N+](=O)[O-])nc1Sc1nnnn1-c1ccc(C(=O)O)cc1 | 8.97
CCOC(=O)C1(CC2CCCCO2)CCN(Cc2ccc(OC)cc2F)CC1 (stereo not drawn) | -19.8
Cl.Cn1c(=N)n(CC(O)c2ccco2)c2ccccc21 (stereo not drawn) | 1.97
CCOC(=O)c1ccc(NC(=O)COc2coc(CN3CCc4ccccc43)cc2=O)cc1 | 8.2
N=c1c(S(=O)(=O)c2ccc(Br)cc2)cc2c(=O)n3ccccc3nc2n1Cc1ccco1 | 15.4
Clc1ccc2[nH]c3c(NCC4CCCO4)ncnc3c2c1 (stereo not drawn) | -3.05
O=C(CN1CCN(c2ccccc2)CC1)Nc1ccc(OCc2ccccc2)cc1 | 13.4
O=C1c2ccccc2C(=O)c2c1cccc2N1CCN(CCO)CC1 | -64.7
Cc1ccc(C)c(N/C(N)=N/c2nc(C)cc(C)n2)c1 | -8.3
COc1cccc(OCc2cc(C(=O)NCc3cnc4ccccn34)no2)c1 | 3.98
O=C(CN1C(=O)C2CCCCN2C(=O)c2ccccc21)N1CCCc2ccccc21 (stereo not drawn) | 15.1
CSCc1nnc2n1-c1ccc(Cl)cc1C(c1ccccc1)=NC2 | 4.89
CC(C)(C)N(CC#CCC(O)(c1ccccc1)C1CCCC1)CCO (stereo not drawn) | 15.6
Cc1ccc(S(=O)(=O)N2CCC(C(=O)N3CCC3)CC2)cc1 | 11.3
Cc1nc2ccccc2c(=O)n1NC(=O)/C=C/c1ccccc1Cl | -51.1
O=C(C[n+]1ccc(C(=O)N/N=C/c2ccc(O)cc2)cc1)c1ccccc1.[Br-] | 4.63
CCn1ccc(C(=O)NC2CCCC2)n1 | 8.64
